# Test results: PubChem BioAssay (NCATS)
# Unmarked numbers belong to inactive results. Records with an inconclusive call do not appear. The source made the active and inactive calls. Unless noted, calls follow the shape of the dose curve; as a rule, active = well fitted curve in the direction sought with a large enough effect; inconclusive = small, poorly fitted or top-dose-only effect, or another doubt; inactive = no such curve, though single readings can be large; an effect the other way counts as inactive or inconclusive.
# Experiments:
# [1] = molecular target: Lysosomal acid glucosylceramidase (Homo sapiens) (UniProt P04062); experiment: Glucocerebrosidase-p2 (AID 348; in the data active = potency below about 10 µM; also: potency is read from the fitted curve at half-maximal effect); settings: purified GBA, blue fluorogenic substrate, 40 min
# Method in brief: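 Normal human glucocerebrosidase (0.2 nM) with blue fluorogenic substrate (80 uM final) in citrate/phosphate pH 5.9 with 10mM sodium taurocholate, 0.01% tween-20; 40 min RT, NaOH/glycine stop; fluorescence Ex 365/Em 440; AC50 from a titration from 0.6 nM upwards.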
# [2] = AP1 Signaling Pathway (AID 357; active = well fitted curve in either direction with a large enough effect, not every such curve was filed as active;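 also: ME-180 reporter cells stimulated with EGF at its EC50 level; % is scaled to controls: 0 for no effect and ±100 for the full control effect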); settings: ME-180 AP-1-bla reporter, EGF-induced, beta-lactamase ratio, 5 h; at 7.69 µM (top of the series) unless noted
# Method in brief: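 Beta-lactamase reporter under AP-1 response element, ME-180 background. Stimulus: EC50 EGF. Compound exposure 5 h, 37 °C. Detection: CCF4, 2.5 h RT, 460/530 nm. Values: AC50 from titration.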
# [3] = NFAT Signaling Pathway (AID 444; active = well fitted curve in either direction with a large enough effect, not every such curve was filed as active;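 also: carbachol stimulus at about its EC50 of 1 µM final; % is scaled to controls: 0 for no effect and ±100 for the full control effect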); settings: Jurkat NFAT-bla M1, carbachol, beta-lactamase ratio, 5 h; at 7.69 µM (top of the series) unless noted
# Method in brief: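 Jurkat cells with NFAT-driven β-lactamase reporter and co-expressed M1 receptor, stimulated with carbachol (final 1 uM, ~EC50), compound titration, 5 h at 37 °C. CCF4 loaded 1 h at RT; 460/530 nm ratio gave %activity and AC50.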
# [4] = Stat Signaling Pathway (AID 446; active = well fitted curve in either direction with a large enough effect, not every such curve was filed as active;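 also: ME-180 cervical cancer cells given 40 pM IL-6 alongside compound; SIE-controlled beta-lactamase reporter measured as 460/530 nm FRET emission ratio; % is scaled to controls: 0 for no effect and ±100 for the full control effect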); settings: ME-180 (cervical carcinoma) SIE beta-lactamase reporter, IL-6 stimulated, 5 h; at 7.69 µM (top of the series) unless noted
# Method in brief: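 FRET read-out (405 nm excitation, 460/530 nm emission) of a beta-lactamase reporter under a STAT-inducible element in ME-180 cervical carcinoma cells. Cells with compound receive 40 pM IL-6 for 5 h. Values are normalised to AC90 stimulation and AC90 JAK-inhibitor controls.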
# [5] = molecular target: Glucocorticoid receptor (Homo sapiens) (UniProt P04150); experiment: GR-GFP Redistribution (AID 450;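 active = compounds whose dose series gives a full or clear partial fitted curve of increased nuclear translocation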; also: potency is read from the fitted curve at half-maximal effect); settings: U2OS GR-GFP nuclear translocation, laser cytometry, 2 h
# [6] = molecular target: Glucocorticoid receptor (Homo sapiens) (UniProt P04150); experiment: GR-EFC Redistribution (AID 451; calls by dose curve; also: potency is read from the fitted curve at half-maximal effect); settings: CHO-K1 GR-EFC translocation, beta-gal luminescence, 2 h
# Method in brief: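 CHO-K1 cells expressing nuclear EA and GR-ED fragments of b-gal; compounds titrated up to 46 uM final, 2 h at 37 C. GR nuclear translocation read as complemented b-gal luminescence after 1 h RT detection.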
# [7] = molecular target: Mitogen-activated protein kinase 10 (Mus musculus) (UniProt Q61831); experiment: JNK3 AlphaScreen Assay (AID 530; active = well fitted curve in either direction with a large enough effect, not every such curve was filed as active;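 also: kinase came from lysate of stimulated human HepG2 cells; signal reports phosphorylation of biotinylated GST-cJun 1-79 at Ser73 with 10 µM ATP; % is scaled to controls: 0 for no effect and ±100 for the full control effect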); settings: JNK3 lysate, c-Jun phosphorylation; series mostly up to 57.1 µM
# Method in brief: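 HepG2 lysate (IL-1b/TNFa pre-activated) + biotin-GST-cJun 1-79 + anti-pSer73 cJun; cpd titration, 15 min RT; ATP 10 uM start; Tris pH 7.6, MgCl2, DTT, vanadate; beads in EDTA buffer; AlphaScreen.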
# [8] = molecular target: Dual specificity protein kinase CLK4 (Homo sapiens) (UniProt Q9HAZ1); experiment: qHTS Assay for Inhibitors of CDC-like Kinase 4 (Kinase-Glo Assay) (AID 1770); settings: recombinant Clk4, Kinase-Glo ATP depletion luminescence; series mostly up to 66.7 µM; also: nearly all actives have a fitted effect of over 65% in size; also: potency is read from the fitted curve at half-maximal effect
# Method in brief: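 Luminescent ATP-depletion read-out (Kinase-Glo) after 4.5 h room-temperature reaction of Clk4 (25 nM final) with RS peptide (100 uM) and ATP (1 uM), pH 7.5 Tris buffer with MgCl2 and DTT.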
# [9] = molecular target: Dual specificity protein kinase CLK4 (Homo sapiens) (UniProt Q9HAZ1); experiment: qHTS Assay for Inhibitors of CDC-like Kinase 4 (ADP-Glo Assay) (AID 1771); settings: recombinant CLK4, ADP-Glo luminescence; series mostly up to 80 µM; also: nearly all actives have a fitted effect of over 70% in size; also: potency is read from the fitted curve at half-maximal effect
# Method in brief: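 In this ADP-Glo format, 1 uM ATP and 100 uM RS peptide served as substrates for 25 nM Clk4 in Mg2+/EGTA/DTT/Triton buffer; reactions ran 1 hr at room temperature before luminescent ADP quantification.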
# [10] = molecular target: Ubiquitin carboxyl-terminal hydrolase 1 (Homo sapiens) (UniProt O94782); experiment: Inhibitors of USP1/UAF1: Pilot qHTS (AID 504865); settings: purified USP1/UAF1, Ub-rhodamine cleavage fluorescence; series mostly up to 54.9 µM;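 also: rhodamine fluorescence freed from ubiquitin-rhodamine substrate followed over time; top concentration of the series differs between compounds; % is scaled to controls: 0 for no effect and ±100 for the full control effect; nearly all actives have a fitted effect of over 35% in size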
# Method in brief: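 Deubiquitinase activity followed as kinetic rhodamine fluorescence release from 150 nM Ub-Rho. 1 nM USP1/UAF1 with compound, after 15 min room-temperature preincubation, in HEPES pH 7.8 buffer containing TCEP, EDTA, BSA and Tween-20.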
# [11] = Primary qHTS for small molecule stabilizers of the endoplasmic reticulum resident proteome: Secreted ER Calcium Modulated Protein (SERCaMP) assay (AID 1508630); settings: SH-SY5Y GLuc-SERCaMP (Gaussia luciferase released on ER calcium loss) secretion, thapsigargin, luminescence; series mostly up to 38.4 µM; also: % is scaled to controls: 0 for no effect and ±100 for the full control effect
# Method in brief: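 The SH-SY5Y reporter protocol was run at 3 concentrations up to 38.3 uM (primary) or 11 concentrations (follow-up): 16 h compound, 100 nM thapsigargin for 4 h, then extracellular luciferase luminescence.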
# [12] = molecular target: Cytochrome P450 1A2 (Homo sapiens) (UniProt P05177); experiment: p450-cyp1a2 (AID 410; calls by dose curve; also: potency is read from the fitted curve at half-maximal effect); settings: recombinant CYP1A2, luciferin-ME demethylation, luminescence; series mostly up to 57 µM
# Method in brief: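 Read-out is luminescence from luciferin produced by CYP1A2 demethylation of Luciferin-ME (100uM, at Km). Detection reagent stopped the 60 min NADPH-dependent reaction; signals were normalized to 57 uM furafylline.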
# [13] = molecular target: Cytochrome P450 3A4 (Homo sapiens) (UniProt P08684); experiment: qHTS Assay for Inhibitors and Substrates of Cytochrome P450 3A4 (AID 884); settings: recombinant CYP3A4, Luciferin-PPXE luminescence; series mostly up to 57.1 µM; also: potency is read from the fitted curve at half-maximal effect; nearly all actives have a fitted effect of over 50% in size
# Method in brief: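 Luminescent readout of luciferin produced by CYP3A4 (20 nM) dealkylation of Luciferin-PPXE, 25 uM (its KM). NADPH-driven reaction ran 60 min at RT after 10 min compound preincubation; data scaled to 57 uM ketoconazole as 100% inhibition.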
# [14] = molecular target: Cytochrome P450 3A4 (Homo sapiens) (UniProt P08684); experiment: qHTS Assay for Activators of Cytochrome P450 3A4 (AID 885); settings: recombinant CYP3A4, Luciferin-PPXE luminescence, 60 min; series mostly up to 57.1 µM; also: nearly all actives have a fitted effect of over 65% in size
# Method in brief: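 Luminescent readout of luciferin formed from 25 uM Luciferin-PPXE (KM level) by 20 nM CYP3A4 in 200 mM KPO4, with 60 min NADPH-driven reaction at room temperature after 10 min compound exposure. Ketoconazole (57 uM) defined 100% inhibition.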
# [15] = molecular target: Cytochrome P450 2C19 (Homo sapiens) (UniProt P33261); experiment: qHTS Assay for Inhibitors and Substrates of Cytochrome P450 2C19 (AID 899); settings: recombinant CYP2C19, luciferin-H EGE luminescence; series mostly up to 57.1 µM; also: potency is read from the fitted curve at half-maximal effect; nearly all actives have a fitted effect of over 60% in size
# Method in brief: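 5 nM human CYP2C19 with 10uM Luciferin-H EGE (at KM) in 50mM KPO4, compound preincubated 10 min at 37C, then NADPH regeneration for 60 min at 37C. Luciferin read by luminescence after detection reagent; normalized to 57uM ketoconazole as full inhibition.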
# [16] = molecular target: 3',5'-cyclic-AMP phosphodiesterase 4B (Homo sapiens) (UniProt Q07343); experiment: qHTS Assay for Inhibitors of PDE-IV (AID 607; active = well fitted activation curve with a large enough effect in the main read-out, with a control signal flat, not every such curve was filed as active; also: % of control where 0% means no effect); settings: HEK293 ACTOne CNG channel cells, membrane potential fluorescence; series mostly up to 22.9 µM
# Method in brief: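 Cell-based read-out of cAMP via a modified cyclic nucleotide-gated channel and membrane potential dye (535/590 nm) in HEK293 cells expressing PDE4 endogenously. Compounds tested up to 22.9 uM final; 100 uM RO 20-1724 reference.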
# [17] = molecular target: Cytochrome P450 2C9 (Homo sapiens) (UniProt P11712); experiment: qHTS Assay for Inhibitors and Substrates of Cytochrome P450 2C9 (AID 883); settings: recombinant CYP2C9, luciferin-H luminescence, 60 min; series mostly up to 57.1 µM; also: potency is read from the fitted curve at half-maximal effect; nearly all actives have a fitted effect of over 60% in size
# Method in brief: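 Human CYP2C9 (10nM) with Luciferin-H at 100uM (its KM) in 25mM KPO4; compound preincubated 10 min at 37C, then NADPH regeneration for 60 min at 37C. Luciferin read by luminescence after detection reagent; normalized to 57uM sulphaphenazole as full inhibition.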
# [18] = molecular target: Cytochrome P450 2D6 (Homo sapiens) (UniProt P10635); experiment: qHTS Assay for Inhibitors and Substrates of Cytochrome P450 2D6 (AID 891); settings: recombinant CYP2D6, luciferin-ME EGE luminescence; series mostly up to 57.1 µM; also: potency is read from the fitted curve at half-maximal effect; nearly all actives have a fitted effect of over 60% in size
# Method in brief: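 Luminescent read-out of luciferin formed by 5 nM human CYP2D6 demethylating 30 uM Luciferin-ME EGE (Km level) over 60 min at room temperature after NADPH regeneration addition. Data normalized to full inhibition by 1.43 uM quinidine.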
# Sequence of Ubiquitin carboxyl-terminal hydrolase 1 (Homo sapiens) (O94782 whole entry, looked up): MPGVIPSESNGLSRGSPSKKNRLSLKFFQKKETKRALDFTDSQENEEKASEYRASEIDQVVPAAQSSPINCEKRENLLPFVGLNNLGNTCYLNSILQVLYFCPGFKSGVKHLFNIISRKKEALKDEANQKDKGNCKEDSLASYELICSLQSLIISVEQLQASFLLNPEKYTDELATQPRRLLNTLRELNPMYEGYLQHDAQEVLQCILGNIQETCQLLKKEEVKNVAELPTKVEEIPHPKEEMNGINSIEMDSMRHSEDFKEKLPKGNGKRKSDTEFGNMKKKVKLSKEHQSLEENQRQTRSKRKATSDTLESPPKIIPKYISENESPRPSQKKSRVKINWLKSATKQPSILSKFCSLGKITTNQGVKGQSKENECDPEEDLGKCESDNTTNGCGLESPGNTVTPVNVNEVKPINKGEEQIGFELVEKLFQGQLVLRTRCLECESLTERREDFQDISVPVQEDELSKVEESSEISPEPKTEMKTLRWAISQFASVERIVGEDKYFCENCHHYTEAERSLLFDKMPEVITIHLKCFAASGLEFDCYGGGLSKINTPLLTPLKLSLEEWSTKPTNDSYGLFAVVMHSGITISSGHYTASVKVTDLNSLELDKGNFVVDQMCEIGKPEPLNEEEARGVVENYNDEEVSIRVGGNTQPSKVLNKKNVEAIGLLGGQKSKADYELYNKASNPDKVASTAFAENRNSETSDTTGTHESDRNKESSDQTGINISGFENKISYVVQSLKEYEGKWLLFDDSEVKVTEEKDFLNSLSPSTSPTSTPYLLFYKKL
# Sequence of Dual specificity protein kinase CLK4 (Homo sapiens) (Q9HAZ1 whole entry, looked up): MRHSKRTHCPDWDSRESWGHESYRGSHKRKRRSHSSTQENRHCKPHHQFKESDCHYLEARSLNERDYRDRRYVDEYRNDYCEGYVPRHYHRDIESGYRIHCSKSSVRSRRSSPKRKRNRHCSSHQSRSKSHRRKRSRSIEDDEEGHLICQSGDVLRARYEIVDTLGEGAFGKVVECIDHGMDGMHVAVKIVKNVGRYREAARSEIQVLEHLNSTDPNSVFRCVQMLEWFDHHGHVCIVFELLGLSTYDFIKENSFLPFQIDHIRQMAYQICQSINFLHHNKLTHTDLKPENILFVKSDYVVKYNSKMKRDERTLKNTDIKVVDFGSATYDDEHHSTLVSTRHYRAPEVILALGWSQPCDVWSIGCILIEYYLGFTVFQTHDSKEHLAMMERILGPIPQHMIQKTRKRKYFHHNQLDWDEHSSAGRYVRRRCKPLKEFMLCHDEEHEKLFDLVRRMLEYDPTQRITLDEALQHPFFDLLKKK
# Sequence of Glucocorticoid receptor (Homo sapiens) (P04150 whole entry, looked up, the tested form may be a part): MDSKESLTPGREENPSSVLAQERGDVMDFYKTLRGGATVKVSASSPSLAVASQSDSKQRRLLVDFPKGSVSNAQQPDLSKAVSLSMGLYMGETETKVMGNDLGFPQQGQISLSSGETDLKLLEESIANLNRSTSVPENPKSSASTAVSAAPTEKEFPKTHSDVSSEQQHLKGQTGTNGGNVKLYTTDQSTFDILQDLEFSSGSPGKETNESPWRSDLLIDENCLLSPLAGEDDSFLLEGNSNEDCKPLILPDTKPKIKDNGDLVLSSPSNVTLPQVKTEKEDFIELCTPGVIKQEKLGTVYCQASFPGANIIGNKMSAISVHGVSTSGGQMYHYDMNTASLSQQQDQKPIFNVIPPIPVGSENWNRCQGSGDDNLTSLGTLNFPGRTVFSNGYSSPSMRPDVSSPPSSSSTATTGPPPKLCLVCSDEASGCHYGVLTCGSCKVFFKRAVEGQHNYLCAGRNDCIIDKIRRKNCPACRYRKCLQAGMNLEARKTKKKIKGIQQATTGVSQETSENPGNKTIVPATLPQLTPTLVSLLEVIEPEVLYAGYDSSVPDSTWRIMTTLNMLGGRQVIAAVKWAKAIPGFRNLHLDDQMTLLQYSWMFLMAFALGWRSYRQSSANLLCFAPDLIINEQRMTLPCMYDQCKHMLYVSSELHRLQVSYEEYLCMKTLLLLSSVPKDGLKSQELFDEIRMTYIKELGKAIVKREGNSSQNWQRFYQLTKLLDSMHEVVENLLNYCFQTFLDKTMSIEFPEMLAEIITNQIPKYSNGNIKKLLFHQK
# Sequence of Cytochrome P450 1A2 (Homo sapiens) (P05177 whole entry, looked up): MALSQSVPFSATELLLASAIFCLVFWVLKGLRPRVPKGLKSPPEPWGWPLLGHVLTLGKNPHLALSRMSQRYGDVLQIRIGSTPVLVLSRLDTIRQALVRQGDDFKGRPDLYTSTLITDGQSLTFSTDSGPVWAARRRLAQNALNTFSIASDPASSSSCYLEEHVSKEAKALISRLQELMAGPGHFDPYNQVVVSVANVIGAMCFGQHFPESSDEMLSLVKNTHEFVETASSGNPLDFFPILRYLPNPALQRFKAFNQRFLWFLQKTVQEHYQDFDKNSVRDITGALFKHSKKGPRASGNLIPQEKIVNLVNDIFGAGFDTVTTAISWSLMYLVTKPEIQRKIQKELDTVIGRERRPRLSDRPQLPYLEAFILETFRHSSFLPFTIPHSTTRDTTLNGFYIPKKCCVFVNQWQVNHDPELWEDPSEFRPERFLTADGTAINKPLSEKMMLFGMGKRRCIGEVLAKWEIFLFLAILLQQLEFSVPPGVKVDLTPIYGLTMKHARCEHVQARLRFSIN
# Sequence of Lysosomal acid glucosylceramidase (Homo sapiens) (P04062 whole entry, looked up): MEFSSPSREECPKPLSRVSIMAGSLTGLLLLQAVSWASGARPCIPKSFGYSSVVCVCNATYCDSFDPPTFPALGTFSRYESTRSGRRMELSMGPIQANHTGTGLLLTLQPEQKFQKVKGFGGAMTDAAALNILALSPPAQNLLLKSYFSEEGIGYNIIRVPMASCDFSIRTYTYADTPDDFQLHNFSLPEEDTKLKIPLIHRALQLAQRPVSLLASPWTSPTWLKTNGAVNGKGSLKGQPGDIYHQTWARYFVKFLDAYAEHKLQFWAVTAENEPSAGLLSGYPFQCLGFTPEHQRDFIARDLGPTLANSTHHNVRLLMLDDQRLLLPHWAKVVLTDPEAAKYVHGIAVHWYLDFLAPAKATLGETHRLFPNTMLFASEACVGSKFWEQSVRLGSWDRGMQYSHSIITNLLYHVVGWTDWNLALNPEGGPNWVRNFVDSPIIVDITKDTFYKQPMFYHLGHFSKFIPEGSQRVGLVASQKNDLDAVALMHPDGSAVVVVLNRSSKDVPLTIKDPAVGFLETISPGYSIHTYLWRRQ
# Sequence of Cytochrome P450 3A4 (Homo sapiens) (P08684 whole entry, looked up): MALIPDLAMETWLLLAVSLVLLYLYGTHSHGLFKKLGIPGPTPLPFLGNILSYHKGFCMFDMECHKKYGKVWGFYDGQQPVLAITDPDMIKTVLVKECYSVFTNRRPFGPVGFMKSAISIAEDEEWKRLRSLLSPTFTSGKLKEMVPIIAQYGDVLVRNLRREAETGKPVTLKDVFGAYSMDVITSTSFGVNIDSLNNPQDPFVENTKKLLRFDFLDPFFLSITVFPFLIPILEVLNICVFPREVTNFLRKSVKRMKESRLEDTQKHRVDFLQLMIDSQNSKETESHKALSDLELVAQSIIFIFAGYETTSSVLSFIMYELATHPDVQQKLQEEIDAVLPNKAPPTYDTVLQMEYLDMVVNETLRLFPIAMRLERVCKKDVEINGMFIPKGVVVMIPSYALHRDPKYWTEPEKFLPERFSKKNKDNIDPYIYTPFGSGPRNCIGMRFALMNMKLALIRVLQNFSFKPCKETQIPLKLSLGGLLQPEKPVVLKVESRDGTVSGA
# Sequence of 3',5'-cyclic-AMP phosphodiesterase 4B (Homo sapiens) (Q07343 whole entry, looked up): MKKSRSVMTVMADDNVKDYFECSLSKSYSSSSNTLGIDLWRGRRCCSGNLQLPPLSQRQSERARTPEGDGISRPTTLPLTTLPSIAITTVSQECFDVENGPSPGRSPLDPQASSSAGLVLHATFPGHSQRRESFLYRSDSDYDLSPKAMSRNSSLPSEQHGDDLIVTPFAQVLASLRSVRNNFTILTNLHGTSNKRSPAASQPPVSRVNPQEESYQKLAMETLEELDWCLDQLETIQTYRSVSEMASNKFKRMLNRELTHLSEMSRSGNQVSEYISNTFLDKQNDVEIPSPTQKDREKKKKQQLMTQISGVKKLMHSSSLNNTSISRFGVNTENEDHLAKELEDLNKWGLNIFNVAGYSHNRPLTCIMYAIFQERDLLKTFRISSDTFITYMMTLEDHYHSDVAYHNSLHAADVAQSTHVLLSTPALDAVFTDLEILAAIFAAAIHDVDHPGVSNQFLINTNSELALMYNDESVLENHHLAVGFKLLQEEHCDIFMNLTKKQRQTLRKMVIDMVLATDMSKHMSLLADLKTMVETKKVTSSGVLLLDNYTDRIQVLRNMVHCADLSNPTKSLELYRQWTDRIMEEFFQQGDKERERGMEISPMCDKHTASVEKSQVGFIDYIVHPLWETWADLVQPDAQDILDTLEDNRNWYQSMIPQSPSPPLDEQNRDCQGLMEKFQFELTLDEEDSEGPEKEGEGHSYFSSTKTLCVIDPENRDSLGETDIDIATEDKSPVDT
# Sequence of Cytochrome P450 2C19 (Homo sapiens) (P33261 whole entry, looked up): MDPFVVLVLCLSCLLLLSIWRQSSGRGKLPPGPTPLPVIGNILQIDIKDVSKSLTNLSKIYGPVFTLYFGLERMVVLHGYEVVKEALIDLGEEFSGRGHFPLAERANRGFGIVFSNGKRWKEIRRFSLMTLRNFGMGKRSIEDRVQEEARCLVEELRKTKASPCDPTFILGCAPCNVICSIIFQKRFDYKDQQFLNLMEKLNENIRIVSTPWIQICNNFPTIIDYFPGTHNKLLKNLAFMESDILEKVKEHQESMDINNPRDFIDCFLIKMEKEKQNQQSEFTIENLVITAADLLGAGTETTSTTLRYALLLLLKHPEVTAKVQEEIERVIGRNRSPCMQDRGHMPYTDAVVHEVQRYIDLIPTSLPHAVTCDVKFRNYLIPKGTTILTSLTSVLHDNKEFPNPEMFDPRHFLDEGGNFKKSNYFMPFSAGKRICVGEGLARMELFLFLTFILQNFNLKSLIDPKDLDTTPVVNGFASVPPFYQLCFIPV
Compound,Potency [1],"activity change, negative = inhibition [2]","activity change, negative = inhibition [3]","activity, negative = inhibition [4]",Potency [5],Potency [6],Potency [7],Potency [8],Potency [9],Potency [10],outcome [11],Potency [12],Potency [13],Potency [14],Potency [15],Potency [16],Potency [17],Potency [18]
FC(F)(F)c1ccccc1-c1nccc(-n2ccnc2)n1,> 11.4 µM,-7.77%,2.35%,0.859%,> 46 µM,> 46 µM,inactive,15.8 µM (active),25.1 µM (active),inactive,inactive,–,–,–,–,–,–,–
COc1cccc(-c2cncnc2NCc2cccc(C)c2)c1,> 11.4 µM,-11.8%,-0.339%,-10.4%,> 46 µM,> 46 µM,inactive,31.6 µM (active),25.1 µM (active),inactive,inactive,2 µM (active),0.398 µM (active),inactive,0.794 µM (active),–,–,–
Cc1noc(C)c1-c1ccc2ncnc(N3CCC(C(=O)O)CC3)c2c1,> 11.4 µM,8.06%,–,10.8%,> 46 µM,> 46 µM,inactive,25.1 µM (active),25.1 µM (active),inactive,inactive,25.1 µM (active),–,–,–,inactive,–,–
c1cncc(-c2nccc(NCc3cccs3)n2)c1,> 11.4 µM,4.03%,13.5%,-3.1%,> 46 µM,> 46 µM,inactive,14.1 µM (active),10 µM (active),inactive,inactive,0.2 µM (active),–,inactive,7.94 µM (active),–,0.398 µM (active),0.631 µM (active)
CN(C)C(=O)c1ccc(-c2cc(NCc3cccs3)ncn2)cc1,> 11.4 µM,-17.2%,3.58%,5.59%,> 46 µM,> 46 µM,inactive,20 µM (active),22.4 µM (active),inactive,inactive,–,–,–,–,–,–,–
COCCn1c(=O)c(C)nc2cnc(OC)nc21,> 11.4 µM,-9.91%,5.14%,-16.1%,> 9.22 µM,> 46 µM,inactive,inactive,inactive,inactive,inactive,–,–,inactive,–,inactive,–,–
